Results taken from the supplement of paper PMC7411054.
Structures can show the parent of a compound that is named as a salt.

Key:
Test in all cases: phenotypically active (imaging signature differs from DMSO and reproducible) at any of 0.3-9 uM (binary (1 = active, 0 = inactive)); higher = active
Settings in all cases: treatment time: 24 h
[1] = test system: A549-ACTB-RAB5A
Procedure, shortened: (§1)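 Phenotypic activity depended on meeting both a deviation and a reproducibility criterion. The fifteen gene-edited A549, HepG2 and WPMY1 reporter lines were treated at 0.3, 1, 3 or 9 µM for 24 h, four wells each, then imaged live with features normalised to solvent control wells. Deviation required ≥3 of 4 wells past the 95th percentile of control Euclidean distances, and reproducibility a median replicate Pearson correlation above the 95th percentile of non-replicates.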

[2] = test system: A549-CANX-COX4
Procedure, shortened: as §1

[3] = test system: A549-GM130-SQSTM1
Procedure, shortened: as §1

[4] = test system: A549-TP53BP1-CLTA
Procedure, shortened: as §1

[5] = test system: A549-TUBA1B-RELA
Procedure, shortened: as §1

[6] = test system: HepG2-ACTB-RAB5A
Procedure, shortened: as §1

[7] = test system: HepG2-CANX-COX4
Procedure, shortened: as §1

[8] = test system: HepG2-GM130-SQSTM1
Procedure, shortened: as §1

[9] = test system: HepG2-TP53BP1-CLTA
Procedure, shortened: as §1

[10] = test system: HepG2-TUBA1B-RELA
Procedure, shortened: as §1

[11] = test system: WPMY1-ACTB-RAB5A
Procedure, shortened: as §1

[12] = test system: WPMY1-CANX-COX4
Procedure, shortened: as §1

[13] = test system: WPMY1-GM130-SQSTM1
Procedure, shortened: as §1

[14] = test system: WPMY1-TP53BP1-CLTA
Procedure, shortened: as §1

[15] = test system: WPMY1-TUBA1B-RELA
Procedure, shortened: as §1

Measured: phenotypically active

COc1c2occc2cc2ccc(=O)oc12 [methoxsalen]
inactive: [1] 0 | [2] 0 | [3] 0 | [4] 0 | [5] 0 | [6] 0 | [7] 0 | [8] 0 | [9] 0 | [10] 0 | [11] 0 | [12] 0 | [13] 0 | [14] 0 | [15] 0

CCCc1nc(C(C)(C)O)c(C(=O)OCc2oc(=O)oc2C)n1Cc1ccc(-c2ccccc2-c2nnn[nH]2)cc1 [olmesartan-medoxomil]
inactive: [1] 0 | [2] 0 | [3] 0 | [4] 0 | [5] 0 | [6] 0 | [7] 0 | [8] 0 | [9] 0 | [10] 0 | [11] 0 | [12] 0 | [13] 0 | [14] 0 | [15] 0

Cc1ccccc1Sc1ccc(/C=C2/SC(=S)NC2=O)cc1[N+](=O)[O-]
inactive: [1] 0 | [2] 0 | [3] 0 | [4] 0 | [5] 0 | [6] 0 | [7] 0 | [8] 0 | [9] 0 | [10] 0 | [11] 0 | [12] 0 | [13] 0 | [14] 0 | [15] 0

Nc1c2c(nc3ccccc13)CCCC2 [tacrine]
inactive: [1] 0 | [2] 0 | [3] 0 | [4] 0 | [5] 0 | [6] 0 | [7] 0 | [8] 0 | [9] 0 | [10] 0 | [11] 0 | [12] 0 | [13] 0 | [14] 0 | [15] 0

COc1ccccc1OCC(O)COC(N)=O (stereo not given) [methocarbamol]
inactive: [1] 0 | [2] 0 | [3] 0 | [4] 0 | [5] 0 | [6] 0 | [7] 0 | [8] 0 | [9] 0 | [10] 0 | [11] 0 | [12] 0 | [13] 0 | [14] 0 | [15] 0

O=C(O)CCN(O)C(=O)CCCCCCCCC1CC1
inactive: [1] 0 | [2] 0 | [3] 0 | [4] 0 | [5] 0 | [6] 0 | [7] 0 | [8] 0 | [9] 0 | [10] 0 | [11] 0 | [12] 0 | [13] 0 | [14] 0 | [15] 0

Cc1cnc(C(=O)NCCc2ccc(S(=O)(=O)NC(=O)NC3CCCCC3)cc2)cn1 [glipizide]
inactive: [1] 0 | [2] 0 | [3] 0 | [4] 0 | [5] 0 | [6] 0 | [7] 0 | [8] 0 | [9] 0 | [10] 0 | [11] 0 | [12] 0 | [13] 0 | [14] 0 | [15] 0

OC[C@H]1NC[C@@H](O)[C@@H](O)[C@@H]1O [1-Deoxymannojirimycin hydrochloride]
inactive: [1] 0 | [2] 0 | [3] 0 | [4] 0 | [5] 0 | [6] 0 | [7] 0 | [8] 0 | [9] 0 | [10] 0 | [11] 0 | [12] 0 | [13] 0 | [14] 0 | [15] 0

CC(=O)Oc1ccccc1C(=O)O [aspirin]
inactive: [1] 0 | [2] 0 | [3] 0 | [4] 0 | [5] 0 | [6] 0 | [7] 0 | [8] 0 | [9] 0 | [10] 0 | [11] 0 | [12] 0 | [13] 0 | [14] 0 | [15] 0

COP(=O)(OC)OC(c1ccc(Cl)cc1)P(=O)(OC)OC (stereo not given)
inactive: [1] 0 | [2] 0 | [3] 0 | [4] 0 | [5] 0 | [6] 0 | [7] 0 | [8] 0 | [9] 0 | [10] 0 | [11] 0 | [12] 0 | [13] 0 | [14] 0 | [15] 0

CC(C)NCC(O)c1ccc(NS(C)(=O)=O)cc1 (stereo not given) [sotalol]
inactive: [1] 0 | [2] 0 | [3] 0 | [4] 0 | [5] 0 | [6] 0 | [7] 0 | [8] 0 | [9] 0 | [10] 0 | [11] 0 | [12] 0 | [13] 0 | [14] 0 | [15] 0

O=C(c1ccccc1)c1ccc2n1CCC2C(=O)O (stereo not given) [ketorolac]
inactive: [1] 0 | [2] 0 | [3] 0 | [4] 0 | [5] 0 | [6] 0 | [7] 0 | [8] 0 | [9] 0 | [10] 0 | [11] 0 | [12] 0 | [13] 0 | [14] 0 | [15] 0

CC1Cc2ccccc2N1NC(=O)c1ccc(Cl)c(S(N)(=O)=O)c1 (stereo not given) [indapamide]
inactive: [1] 0 | [2] 0 | [3] 0 | [4] 0 | [5] 0 | [6] 0 | [7] 0 | [8] 0 | [9] 0 | [10] 0 | [11] 0 | [12] 0 | [13] 0 | [14] 0 | [15] 0

CNNCc1ccc(C(=O)NC(C)C)cc1 [procarbazine]
inactive: [1] 0 | [2] 0 | [3] 0 | [4] 0 | [5] 0 | [6] 0 | [7] 0 | [8] 0 | [9] 0 | [10] 0 | [11] 0 | [12] 0 | [13] 0 | [14] 0 | [15] 0

NC(=O)C(c1ccccc1)(c1ccc(F)cc1)c1ccc(F)cc1 [senicapoc]
inactive: [1] 0 | [2] 0 | [3] 0 | [4] 0 | [5] 0 | [6] 0 | [7] 0 | [8] 0 | [9] 0 | [10] 0 | [11] 0 | [12] 0 | [13] 0 | [14] 0 | [15] 0

O=[N+]([O-])c1c(Nc2cc(F)cc(Cl)c2)ccc2nonc12
inactive: [1] 0 | [2] 0 | [3] 0 | [4] 0 | [5] 0 | [6] 0 | [7] 0 | [8] 0 | [9] 0 | [10] 0 | [11] 0 | [12] 0 | [13] 0 | [14] 0 | [15] 0

CN(C)/N=N/c1[nH]cnc1C(N)=O [dacarbazine]
inactive: [1] 0 | [2] 0 | [3] 0 | [4] 0 | [5] 0 | [6] 0 | [7] 0 | [8] 0 | [9] 0 | [10] 0 | [11] 0 | [12] 0 | [13] 0 | [14] 0 | [15] 0

O=C1c2ccccc2C(Cc2ccncc2)(Cc2ccncc2)c2ccccc21
inactive: [1] 0 | [2] 0 | [3] 0 | [4] 0 | [5] 0 | [6] 0 | [7] 0 | [8] 0 | [9] 0 | [10] 0 | [11] 0 | [12] 0 | [13] 0 | [14] 0 | [15] 0

NS(=O)(=O)c1cc2c(cc1Cl)N=C(CSCc1ccccc1)NS2(=O)=O [benzthiazide]
inactive: [1] 0 | [2] 0 | [3] 0 | [4] 0 | [5] 0 | [6] 0 | [7] 0 | [8] 0 | [9] 0 | [10] 0 | [11] 0 | [12] 0 | [13] 0 | [14] 0 | [15] 0

CCn1c(=O)c2cc(C(N)=O)c(N)nc2n(C2CC2)c1=O
inactive: [1] 0 | [2] 0 | [3] 0 | [4] 0 | [5] 0 | [6] 0 | [7] 0 | [8] 0 | [9] 0 | [10] 0 | [11] 0 | [12] 0 | [13] 0 | [14] 0 | [15] 0

NC(=O)N1c2ccccc2C=Cc2ccccc21 [carbamazepine]
inactive: [1] 0 | [2] 0 | [3] 0 | [4] 0 | [5] 0 | [6] 0 | [7] 0 | [8] 0 | [9] 0 | [10] 0 | [11] 0 | [12] 0 | [13] 0 | [14] 0 | [15] 0

C1CCN2C[C@@H]3C[C@@H](CN4CCCC[C@@H]34)[C@H]2C1 [Sparteine (-)]
inactive: [1] 0 | [2] 0 | [3] 0 | [4] 0 | [5] 0 | [6] 0 | [7] 0 | [8] 0 | [9] 0 | [10] 0 | [11] 0 | [12] 0 | [13] 0 | [14] 0 | [15] 0

C[n+]1cccc(C(=O)O)c1 [Trigonelline hydrochloride]
inactive: [1] 0 | [2] 0 | [3] 0 | [4] 0 | [5] 0 | [6] 0 | [7] 0 | [8] 0 | [9] 0 | [10] 0 | [11] 0 | [12] 0 | [13] 0 | [14] 0 | [15] 0

Cc1ccccc1C(OCCN(C)C)c1ccccc1 (stereo not given) [orphenadrine]
inactive: [1] 0 | [2] 0 | [3] 0 | [4] 0 | [5] 0 | [6] 0 | [7] 0 | [8] 0 | [9] 0 | [10] 0 | [11] 0 | [12] 0 | [13] 0 | [14] 0 | [15] 0
